Compound activity (PubChem)
FMDV inh: antivirals against foot and mouth disease virus | 410,000 compounds, 1.2% hits | Potency, µM (doses to about 57.9 µM), actives largely listed as inhibitors | FMDV antiviral cell-based qHTS; calls by dose curve; tested in HEK293T cells; note: read-out not given here; nearly all actives have a fitted effect of over 45% in size
LASV entry inh: inhibitors of Lassa virus binding or cell entry. Lassa virus pseudotype entry inhibition, cell reporter. Potency, µM (titrated, usually from 37.9 µM), usual class: inhibitors. 300,000 compounds, 1.2% hits; calls by dose curve; tested in HEK293 cells; note: nearly all actives have a fitted effect of over 50% in size
MARV entry inh: blocks Marburg virus binding to or entry into cells | Marburg virus pseudotyped entry inhibition, cell reporter | Potency, µM (doses to about 37.8 µM), most hits filed as inhibitors | 300,000 compounds, 1.8% hits; calls by dose curve; tested in HEK293 cells
VACV Venus inh: vaccinia inhibition (Venus reporter). Vaccinia virus Venus reporter expression, fluorescence. Potency, µM (top dose mostly 36.5 µM), most hits filed as inhibitors. 330,000 compounds, 0.46% hits; calls by dose curve; tested in A549 cells; note: nearly all actives have a fitted effect of over 30% in size
Vaccinia mCherry: inhibitors of vaccinia virus infection (mCherry reporter signal) | 310,000 compounds, 0.63% hits | Potency, µM (top dose mostly 36.5 µM), most hits filed as inhibitors | Vaccinia virus mCherry reporter infection, fluorescence; calls by dose curve; tested in A549 cells; note: nearly all actives have a fitted effect of over 35% in size
HCMV antiviral: inhibitors of human cytomegalovirus | HFF cells, HCMV-luciferase reporter, 72 h; active compounds read low | activity change, negative = inhibition, % at 57.5 µM | 410,000 compounds, 4.5% hits; in the data active = activity change below about -60%; inconclusive = no clear call, values can overlap the other calls; inactive = above about -39%
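HFF cells seeded 16 h at 37C, treated with compounds, infected with luciferase-reporter HCMV at MOI 1 PFU/cell; luciferase read at 72 h post infection, normalized to buffer-only and Salinomycin controls.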
A number is an active result; n = inactive; u = inconclusive; x = not tested or not shown; + = active, no number; [ ] = another dose, or the depositor's remark. Hits are enriched below; roughly 6.5% of the tested compounds scored in any of these assays.

SMILES	FMDV inh	LASV entry inh	MARV entry inh	VACV Venus inh	Vaccinia mCherry	HCMV antiviral
CCCCC[C@]12Cc3cc(OC)c(OC)cc3[C@H](O1)c1c(cc(C)n(-c3ccccc3)c1=O)O2	x	x	n	x	x	x
CCCc1cc(=O)[nH]c(/N=C(\N)Nc2ccccc2)n1	n	n	n	x	x	n
COc1cc2c[n+](C)c3c4ccccc4ccc3c2cc1OC	n	n	n	n	n	-82
CCCOC(=O)c1ccc(NC(=O)c2ccccc2[N+](=O)[O-])cc1	n	x	x	x	x	-100
CC(=O)c1ccc(-c2cc(F)cc3c2OC(CNC(=O)C(C)N2CCOCC2)C3)s1 (stereo not drawn)	n	x	x	n	n	x
COc1ccc(Br)cc1CNC(=O)C1CCN(c2nnc(-n3cccc3CNc3ccc(C)cc3)s2)CC1	n	x	n	n	n	n
COc1ccc2nc(-c3ccccc3)nc(C3CCCCC3)c2c1	n	x	x	n	n	n
Cc1cccn2c(=O)c(C(=O)NCCc3ccc(S(N)(=O)=O)cc3)c(O)nc12	n	x	n	n	n	n
COc1ccc(C(=O)/C=C/C(=O)N(Cc2ccc3c(c2)OCO3)C(C(=O)NC2CCCCC2)c2ccncc2)c(O)c1 (stereo not drawn)	n	u	u	u	u	u
CCOC(=O)N1CCN(c2ccnc3cc(Cl)ccc23)CC1	n	n	u	n	n	-62.5
CSc1ccc(C(=O)C2CCCN(Cc3cccn3-c3cccnc3)C2)cc1 (stereo not drawn)	u	u	u	n	n	n
CCCC(=O)N1CCN(c2ccc(NC(=O)c3ccc([N+](=O)[O-])o3)cc2)CC1	n	u	u	10µM	10µM	-96.2
Cc1ccc(-n2nc(C)c3c(C(=O)Nc4ccc(C)cc4Cl)cc(C)nc32)cc1	n	n	x	n	n	n
CC(C)=CCN1CCN(CCC2=C(C)CCCC2(C)C)CC1CCO (stereo not drawn)	n	x	x	x	x	-66
C=C[C@H](CC(C)C)N(Cc1ccccc1)S(=O)(=O)N(Cc1ccc(OC)cc1)[C@H](C=C)CC(C)C	u	x	x	n	n	n
COCCNC(=S)N/N=C/c1ccc(N2CCOCC2)cc1	n	u	23µM	n	n	-97
CN(C)CCCN(C(=O)c1ccc(Br)s1)c1nc2cc3c(cc2s1)OCO3	n	x	x	12.6µM	10µM	-103.2
O=S(=O)(CC(CN1CCCCC1)N1CCCCC1)c1ccccc1 (stereo not drawn)	35.5µM	x	x	x	x	-98.6
COc1cccc(-c2ccc3ncnc(NCc4cccnc4)c3c2)c1	u	x	x	x	x	-77
CCC(=O)/C=C1/Sc2ccccc2N1CC	n	n	n	u	x	u
Cn1c(-c2cccnc2)cc2cnc(Nc3ccc4c(c3)OCO4)cc21	x	x	x	x	x	n
CC(C)N(Cc1ccccc1)C(=O)C1CCCN(c2ncnc3c2nc2n3CCCCC2)C1 (stereo not drawn)	u	x	x	x	x	-60
O=C1OC(c2ccccc2)(c2ccc3cc(O)ccc3c2)c2ccccc21 (stereo not drawn)	n	n	5.6µM	u	7.9µM	n
CCOc1ccc(C2=C(C(=O)CC)Sc3nncn3N2C(=O)CC)cc1	u	u	x	u	u	-101
CCOC(=O)c1ccc(N2C(=O)c3n[nH]c(C)c3C2c2cccc(Br)c2)cc1 (stereo not drawn)	n	u	u	n[7.34 µM]	n[7.34 µM]	n
SMILES	FMDV inh	LASV entry inh	MARV entry inh	VACV Venus inh	Vaccinia mCherry	HCMV antiviral
O=[N+]([O-])c1ccc(-c2nc(-c3cccs3)c(-c3cccs3)[nH]2)cc1	25µM	u	u	u	11µM	n
Fc1ccccc1C1c2[nH]c3ccccc3c2CCN1Cc1cccn1-c1ncccn1 (stereo not drawn)	n	u	3.2µM	n	u	u
CCCCN(C)C(=O)Cn1cnc2sc(C)c(S(=O)(=O)N3CCC(C)CC3)c2c1=O	n	n	n	n	n	n
O=C1C=C2C=C[C@@H]3CC2(O1)[C@H]1CCCCN31	u	x	x	n	u	-94
CC(C)(C)c1ccc(C(=O)OCC(=O)Nc2cccc(S(=O)(=O)NC3=NCCC3)c2)cc1	n	x	x	n	n	n
Cn1c(C(=O)NCc2cccc(Cl)c2)cc2oc3ccccc3c21	n	u	u	n	n	-64
Cn1c(-c2ccccc2)cnc1SCC(=O)N1CCCCC1	16µM	3.5µM	u	n	x	n
O=C1c2ccccc2NC(c2ccc(-c3ccc(F)cc3)o2)N1O (stereo not drawn)	n	x	x	x	x	n
COc1ccccc1NS(=O)(=O)c1cccc(NC(=O)c2sc3ccccc3c2Cl)c1	n	u	u	n	n	-68
Cn1c(C(=O)NCc2cccc(F)c2)cc2cc(S(=O)(=O)N3CCCCC3)ccc21	n	u	x	n	n	n
COc1ccc(OC)c(C2=NOC(C(=O)Nc3cc(C)nn3-c3ccccc3)C2)c1 (stereo not drawn)	n	n	n	u	+	n
Cc1nc2ccc(NC(=O)c3nn(CC(C)C)c(=O)c4ccccc34)cc2s1	n	n	n	n	u	-62.1
CN(C)c1ccc(-c2csc(C(C)(O)c3ccc(F)c(F)c3)n2)cc1 (stereo not drawn)	n	x	x	n	n	-63.8
Cc1ccc(Cn2c(SCCN3CCCCC3)nc3c2c(=O)n(C)c(=O)n3C)cc1	n	u	u	u	x	-100
CC1COC2=C1C(=O)C(=O)c1c2ccc2c1CCCC2(C)C (stereo not drawn)	n	x	x	n	n	x
COc1ccccc1OC(=O)c1cc2ccccc2oc1=O	n	u	u	n	n	n
O=[N+]([O-])c1ccc2c(c1)-c1ccccc1C2=NO	n	n	u	n	n	-69.7
CCOc1ccccc1CNC(=O)CSc1n[nH]c(-c2ccccc2)n1	u	u	x	n	n	n
COc1ccccc1CNC(=O)CN1N=C(c2ccccc2)CCC1=O	n	n	x	n	n	n
CC(=O)C(C)n1c(CN(C)Cc2ccccc2)nc2c1c(=O)n(C)c(=O)n2C (stereo not drawn)	n	n	u	n	n	n
CCOC(=O)c1c(S(=O)(=O)N2CCC(C(=O)NCc3ccccc3Cl)CC2)c(C)n(C)c1C	n	n	x	n	n	n
CCn1ncc(C2=NOC(C(=O)NCc3ccc(Cl)cc3)C2)c1C (stereo not drawn)	n	n	u	x	x	-81
COc1cc(-c2nc3nc[nH]n3c2Nc2ccc(C(C)C)cc2)ccc1O	n	u	n	n	n	-68.1
Cc1cc(/C=C2/SC(=S)N(c3ccc([N+](=O)[O-])cc3)C2=O)c(C)n1-c1cccnc1	u	n	n	x	x	-83
CC(=O)Nc1cccc(Nc2cc3c(cn2)cc(-c2cnn(C)c2)n3Cc2ccccc2)c1	x	x	x	x	x	n
COc1ccc(C(=O)Nc2ccc(N3CCN(C(=O)c4ccccc4C)CC3)cc2)cc1	u	n	n	n	n	-82
O=C(N[C@H]1CC[C@@]23CCCN2C(=O)CCC[C@H]3[C@H]1Cc1ccccc1)c1ccc(Cl)c(C(F)(F)F)c1	x	x	x	x	x	n
